# JMJD2A Tudor: qHTS Assay for Inhibitors of JMJD2A-Tudor Domain; Lysine-specific demethylase 4A (Homo sapiens), O75164; AlphaScreen JMJD2A-Tudor / H3K4me3 peptide binding; Potency, µM (top dose mostly 114 µM), inactives show at the highest dose activity change, negative = inhibition, most hits filed as inhibitors; 4.4% of 390,000 active; AID 504339, 2011; note: % is set by controls: 0 for no effect and ±100 for the full control effect; nearly all actives have a fitted effect of over 50% in size
# BAZ2B block: qHTS Assay for Inhibitors of BAZ2B | Bromodomain adjacent to zinc finger domain protein 2B (Homo sapiens), Q9UIF8 | AlphaScreen BAZ2B-H3K14Ac peptide displacement | Potency, µM (doses to about 114 µM), inactives show at the highest dose activity change, negative = inhibition, actives largely listed as inhibitors | 4.4% of 360,000 active; note: % is set by controls: 0 for no effect and ±100 for the full control effect; nearly all actives have a fitted effect of over 60% in size
#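 Complex of BAZ2B and biotin-H3K14Ac (50 nM apiece) forms over 30 min at RT, then faces library compounds up to 110 uM for another 30 min; AlphaScreen beads added, 20 min dark incubation, luminescence read.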
# G9a inh: qHTS Assay for Inhibitors of Histone Lysine Methyltransferase G9a; Histone-lysine N-methyltransferase EHMT2 (Homo sapiens), Q96KQ7; G9a H3K9 monomethylation, AlphaScreen, 2 h; Potency, µM (highest dose often 102 µM), inactives show at the top dose activity, negative = inhibition, usual class: inhibitors; 8.8% of 350,000 active; AID 504332, 2011; note: % is set by controls: 0 for no effect and ±100 for the full control effect; nearly all actives have a fitted effect of over 75% in size
#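 Using a bead-based AlphaScreen, monomethylated H3K9 product from 2 h room-temperature reactions (G9a 20 nM, peptide 500 nM, SAM 20 uM) was detected with 0.5 ug/mL rabbit anti-H3K9me1 antibody.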
# Sfp inh: qHTS Assay for Inhibitors of Bacillus subtilis Sfp phosphopantetheinyl transferase (PPTase); 4'-phosphopantetheinyl transferase ffp (Bacillus subtilis), Q9F4F7; Biochemical Sfp PPTase activity, qHTS; Potency, µM, for the others: largest response in the series, negative = inhibition, usual class: inhibitors; 3.5% of 310,000 active; AID 1490, 2009;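 note: the enzyme is Sfp with the accession as filed and its product quenches rhodamine fluorescence; 0% = enzyme reaction without inhibitor and -100% = no enzyme wells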
#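 With Hepes-Na pH 7.6 buffer containing 10 mM MgCl2, Sfp (15 nM) modified BHQ-2-YbbR (12.5 uM) using rhodamine-CoA (5 uM). Two reads 30 minutes apart at 525/598 nm yielded each well's rate.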
# L3MBTL1 block: qHTS Assay for the Inhibitors of L3MBTL1; Lethal(3)malignant brain tumor-like protein 1 (Homo sapiens), Q9Y468; AlphaScreen L3MBTL1–H3K9me1 peptide binding; Potency, µM (highest dose often 57.1 µM), without a hit: at the top dose activity, negative = inhibition, hits mostly inhibitors; 0.66% of 230,000 active; AID 485360, 2010; note: % is set by controls: 0 for no effect and ±100 for the full control effect; nearly all actives have a fitted effect of over 60% in size
# Target sequence (Q9Y468 whole entry, looked up): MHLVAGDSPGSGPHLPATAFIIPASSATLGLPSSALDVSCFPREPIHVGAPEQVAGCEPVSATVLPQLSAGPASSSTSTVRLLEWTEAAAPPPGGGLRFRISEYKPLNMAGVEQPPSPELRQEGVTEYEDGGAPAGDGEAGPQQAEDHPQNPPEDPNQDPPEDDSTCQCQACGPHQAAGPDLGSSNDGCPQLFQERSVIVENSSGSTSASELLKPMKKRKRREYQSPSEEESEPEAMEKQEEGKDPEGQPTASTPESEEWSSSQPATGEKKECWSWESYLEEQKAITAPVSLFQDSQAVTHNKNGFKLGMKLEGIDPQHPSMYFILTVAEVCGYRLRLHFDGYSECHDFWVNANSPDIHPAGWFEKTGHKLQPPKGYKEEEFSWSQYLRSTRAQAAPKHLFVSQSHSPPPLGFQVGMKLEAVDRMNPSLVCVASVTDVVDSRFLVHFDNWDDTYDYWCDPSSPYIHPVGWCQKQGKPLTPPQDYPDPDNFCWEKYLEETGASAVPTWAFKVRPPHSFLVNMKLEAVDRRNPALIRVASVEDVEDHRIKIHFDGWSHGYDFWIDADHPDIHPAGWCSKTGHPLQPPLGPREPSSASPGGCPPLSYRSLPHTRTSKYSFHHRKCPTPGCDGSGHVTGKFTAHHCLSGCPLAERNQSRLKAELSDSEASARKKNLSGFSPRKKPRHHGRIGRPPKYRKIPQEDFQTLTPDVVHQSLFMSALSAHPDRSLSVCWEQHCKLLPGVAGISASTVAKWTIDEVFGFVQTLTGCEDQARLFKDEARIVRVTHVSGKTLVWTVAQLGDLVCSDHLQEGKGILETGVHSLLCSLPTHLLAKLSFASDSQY
#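 Read-out is AlphaScreen signal from streptavidin donor and nickel chelate acceptor beads (10 ug/mL final each) bridging L3MBTL1 (50 nM) and biotinylated K9-monomethylated H3(1-15) peptide (75 nM), after 30 min compound exposure at room temperature.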
# HP1b binding inh: HTS for Inhibitors of HP1-beta Chromodomain Interactions with Methylated Histone Tails. Chromobox protein homolog 1 (Homo sapiens), P83916. AlphaScreen HP1-beta / biotin-H3K9me3 peptide binding. Potency, µM (series often up to 114 µM), for inactives: at the top dose activity change, negative = inhibition, hits mostly inhibitors. 0.56% of 390,000 active. AID 540317, 2011; note: nearly all actives have a fitted effect of over 70% in size
#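 Compound inhibition of the preformed complex between 50 nM HP1-beta and 50 nM biotinylated H3K9me3 peptide was read by AlphaScreen. Buffer was PBS pH 7.4 with 0.01% Tween-20. Incubations ran 30 min at room temperature, with 10 ug/mL donor/acceptor beads.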
# Numbers without * were called inactive; ? = inconclusive; . = no result shown; [ ] = another dose, or the depositor's remark. Shown are actives, neighbours in structure and some others; about 12% of the full set was active somewhere. Calls come from the whole dose curve; as a rule, active = well fitted curve in the direction sought with a large enough effect; inconclusive = small, poorly fitted or top-dose-only effect, or another doubt; inactive = no such curve, though single readings can be large; an effect the other way counts as inactive or inconclusive. Potency is the fitted concentration of half-maximal effect.
SMILES,JMJD2A Tudor,BAZ2B block,G9a inh,Sfp inh,L3MBTL1 block,HP1b binding inh
CCCCn1c(-c2csc(CCC)c2)n[nH]c1=S,?,-3.9%,8.91µM*,?,-17.6%,19.5%
Cn1c(CBr)c(C(=O)c2ccc([N+](=O)[O-])cc2)c(=O)n(C)c1=O,-32.3%,-34.8%,28.2µM*,?,3.1%,29.3%
Cn1c(=O)c2c(nc(NNC(=O)C(F)(F)F)n2C)n(C)c1=O,?,?,6.31µM*,0.891µM*,-3.6%,37.0%
CC(C(=O)NC1C=CS(=O)(=O)C1)N1C(=O)/C(=C\c2ccccc2)SC1=S (centres undefined),1.2%,?,.,12.6µM*,.,20.2%
O=S(=O)(c1ccccc1)N1CCN(C(=S)Nc2ccc(Br)cc2)CC1,-17.8%,-15.1%,.,-1.9%,.,45.5%
CC(=O)c1c(-c2ccccc2)[nH]c2ccccc12,-6.1%,-5.1%,0.3%[0.501 µM],14.5%,-9.4%[2.29 µM],47.2%
COc1ccc(CCNCC(O)COc2c(C)cccc2C)cc1OC (centres undefined),?,50.1µM*,-5.3%,-13.4%,.,?
N#Cc1c(-c2ccc(F)cc2)cc(-c2ccccc2)nc1SCC(=O)NCC(=O)O,79.4µM*,50.1µM*,.,2.24µM*,0.4%,?
CC(C)(C)c1ccc(OCC(=O)NCCN2CCCC2)cc1,-1.9%,-3.5%,0.9%[12.7 µM],?,.,18.1%
c1ccc(-c2ccc(CN3CCSCC3)cc2)cc1,20µM*,?,.,?,-1.6%,?
CCCCCC1NC(=O)NC1CCCCCC(=O)O (centres undefined),-10.0%,0.6%,0.5%[12.7 µM],8.4%,-1.7%[11.4 µM],40.5%
CCOC(=O)c1c(C)[nH]c(C)c1S(=O)(=O)N1CCC(C(=O)Nc2ccccn2)CC1,-14.6%,-24.0%,-1.7%[59 µM],.,.,4.5%
Cc1cccc(C)c1NC(=O)CCCCCC1NC(=O)NC1C (centres undefined),2.9%,8.91µM*,12.6µM*,-5.2%,.,52.9%
Cc1ccc(/C=C/c2ccc3cccc(O)c3n2)s1,-0.7%,30.5%,28.2µM*,0.6%,.,27.5%
O=C1/C(=C/c2ccco2)Oc2c1ccc(O)c2CN1CCCCC1,-30.1%,?,?,?,?,6.8%
CCOC(=O)c1ccc(NC(=S)N(CCCN2CCCC2)Cc2ccco2)cc1,-24.7%,-34.6%,56.2µM*,-13.2%,35.5µM*,-2.2%
CC(C)Sc1nnc2c3ccccc3n(C)c2n1,-17.7%,.,.,.,.,38.5%
CC1CCN(S(=O)(=O)c2ccc3c(ccc(=O)n3CC(=O)Nc3cccc(F)c3)c2)CC1,-21.3%,-7.0%,-0.6%[59 µM],.,.,33.0%[57 µM]
CCOCCCn1c(SCC(=O)Nc2oc(C)c3c(C)n[nH]c(=O)c23)nnc1-c1ccncc1,-20.3%,3.2%,35.5µM*,.,3.2%,11.5%
COCc1[nH]c(=S)[nH]c(=O)c1C,-23.3%,-21.4%,?,79.4µM*,?,35.7%
C=CCNC(=S)NNC(=O)c1ccc(OCCCC)cc1,-11.0%,2.7%,5.4%[59 µM],21.1%,15.8%,47.9%
CN(C)C1C(=O)C(C(N)=O)=C(O)[C@@]2(O)C(=O)C3=C(O)c4c(O)ccc(Cl)c4[C@@H](O)C3C[C@@H]12 (some centres undefined),.,.,35.5µM*,.,.,.
O=C(NCCCO)c1cc2c(cn1)[nH]c1ccccc12,-20.4%,?,9.1%,5.6%,.,34.6%
CC(=O)c1ccccc1OCCCN1CCCCC1,3.16µM*,50.1µM*,11.2µM*,?,-2.1%,?
Cc1cc2c(c(=O)o1)C1O[C@](CCCCN3C(=O)c4ccccc4C3=O)(Cc3cc(C#N)ccc31)O2,.,-5.6%[22.9 µM],.,-1.8%,.,.
SMILES,JMJD2A Tudor,BAZ2B block,G9a inh,Sfp inh,L3MBTL1 block,HP1b binding inh
CCCC(c1nnnn1CCOC)N1CCN(C(=O)c2ccco2)CC1 (centres undefined),?,?,44.7µM*,-0.9%,11.3%,11.3%
COc1cc2c(cc1NC(=O)COc1ccc(Br)c(C)c1)oc1ccccc12,-3.1%,2.2%,?,.,.,21.5%
c1ccc(-c2[nH]ncc2-c2ccnc3ccccc23)nc1,.,.,.,0.6%,.,.
COc1ccc2c(c1)CC/C(=C/c1ccco1)C2=O,-33.6%,35.5µM*,?,-3.6%,-22.5%,?
Cc1nn(-c2ccccc2)c2sc(C(=O)Nc3cccc(Cl)c3)cc12,8.3%,13.5%,-37.0%[59 µM],.,.,43.2%
CCOC(=O)c1c(-c2ccc(C)cc2)csc1NC(=O)c1nc(SC(C)C)ncc1Cl,-17.0%,-7.1%,12.6µM*,.,.,-12.3%
COCC(=O)Nc1nc2n(n1)C(c1ccc(Cl)cc1)CC(c1ccc(OC)cc1)N2 (centres undefined),?,?,79.4µM*,-26.5%,0.8%,52.6%
Cc1nnc(C)n1/N=C/c1cc2ccccc2nc1Cl,-0.4%,-18.6%,4.0%,14.5%,1.1%,20.4%
Cc1ccccc1N(Cc1cc(=O)[nH]c2ccccc12)C(=O)C(C)C,-17.3%,-1.2%,79.4µM*,-0.1%,.,-4.5%
Cc1ccc(C2NC(=O)NC3=C2CCc2ccccc23)cc1 (centres undefined),-16.0%,-15.8%,10µM*,?,0.0%,22.8%
CCOC(=O)c1cc(S(=O)(=O)Nc2ccc(C)cc2Cl)[nH]n1,-32.9%,79.4µM*,8.91µM*,.,.,13.2%[57 µM]
O=C(O)Cc1ccc2[nH]c3ccc(CC(=O)O)cc3c2c1,-30.0%,-30.8%,?,-4.0%,-13.1%,30.4%
Cc1cc2n(n1)C(c1ccccc1)CC(c1ccc(Br)cc1)=N2 (centres undefined),22.9%,24.1%,39.8µM*,-2.4%,16.4%,91.4%
COC(=O)Cc1c(C)nc2nc(NCc3ccc(Br)cc3)[nH]n2c1=O,-20.8%,-5.8%,?,.,.,24.2%

# Compound activity as filed in PubChem.
